# In the supplement of paper PMC3545927:
# The list shows a part of the results. How many sequences the whole screen found active is unknown.
# Target: furin, P09958
# Assay: furin cleavage Z-score vs untreated control; higher = more cleavage, active = 3.5 or more, inactive = 1 or less, 8 variable residues between constant flanks
# Outline: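 The cleavage Z-score was derived for purified furin acting on 8-mer peptides held on magnetic beads and fused to a cDNA oligonucleotide. Digests lasted 7.5, 15 or 30 min at 1:10 enzyme:substrate in 50 mM HEPES pH 7.5 with CaCl2 and NaCl. Sequencing counts of released DNA, log-transformed against furin-free reactions, were lowess-adjusted and scaled by median absolute deviation.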
# Chain of furin, P09958 (P09958 whole entry): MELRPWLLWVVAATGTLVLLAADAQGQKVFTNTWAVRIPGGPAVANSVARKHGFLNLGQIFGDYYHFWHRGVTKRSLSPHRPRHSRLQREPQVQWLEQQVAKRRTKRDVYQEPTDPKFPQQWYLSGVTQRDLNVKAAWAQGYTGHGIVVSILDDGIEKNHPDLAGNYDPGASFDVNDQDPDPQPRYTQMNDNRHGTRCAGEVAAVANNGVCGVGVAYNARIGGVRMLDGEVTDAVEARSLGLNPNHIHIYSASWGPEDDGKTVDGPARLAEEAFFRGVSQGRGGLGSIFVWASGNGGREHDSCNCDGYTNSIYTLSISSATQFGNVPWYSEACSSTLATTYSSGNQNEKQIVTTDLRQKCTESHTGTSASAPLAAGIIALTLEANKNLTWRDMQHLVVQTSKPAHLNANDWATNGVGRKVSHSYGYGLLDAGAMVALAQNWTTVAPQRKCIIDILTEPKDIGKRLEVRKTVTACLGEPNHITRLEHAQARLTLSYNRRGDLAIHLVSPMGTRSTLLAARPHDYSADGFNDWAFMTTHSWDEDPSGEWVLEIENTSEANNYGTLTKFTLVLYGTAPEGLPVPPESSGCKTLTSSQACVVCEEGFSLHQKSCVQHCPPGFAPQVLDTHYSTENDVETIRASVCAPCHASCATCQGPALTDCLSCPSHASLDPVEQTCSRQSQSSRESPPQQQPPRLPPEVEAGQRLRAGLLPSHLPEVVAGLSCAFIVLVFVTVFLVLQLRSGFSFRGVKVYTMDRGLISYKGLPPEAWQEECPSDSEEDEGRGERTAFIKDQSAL
Sequence,furin cleavage Z-score (7.5 min),furin cleavage Z-score (15 min),furin cleavage Z-score (30 min)
CAIRTEEAIYAGNASASA [HC1487],-0.614 (inactive),-0.579 (inactive),-0.877 (inactive)
CASQMETKLIAGNASASA [HC649],1.65,0.44 (inactive),-0.0666 (inactive)
CANTLHCPTDAGNASASA [HC449],-0.243 (inactive),-1.86 (inactive),-0.583 (inactive)
CAHLERHKRVAGNASASA [FS-1631],7.08 (active),8.35 (active),8.68 (active)
CAYSHRHKRVAGNASASA [FS-903],5.57 (active),7.12 (active),6.65 (active)
CALAWRSGRVAGNASASA [FS-817],-2.25 (inactive),-0.244 (inactive),0.218 (inactive)
CAVGLHEYPVAGNASASA [HC1235],-0.411 (inactive),-0.271 (inactive),-1.96 (inactive)
CAVVCCSVSYAGNASASA [HC2050],-0.658 (inactive),-0.454 (inactive),-0.515 (inactive)
CAMEECSQHAAGNASASA [HC1763],-0.182 (inactive),-0.0436 (inactive),1.21
CAMENCSQHLAGNASASA [HC1721],0.959 (inactive),2.87,0.898 (inactive)
CATFPCSGSWAGNASASA [HC1847],-0.0484 (inactive),-0.806 (inactive),-1.82 (inactive)
CAIPDREVLYAGNASASA [HC1008],-1.25 (inactive),-0.885 (inactive),-0.354 (inactive)
CAYPKRSSEVAGNASASA [FS-2323],-0.277 (inactive),-2 (inactive),0.081 (inactive)
CARQYRSAYYAGNASASA [FS-2591],-0.594 (inactive),0.967 (inactive),2.18
CAATLCSALYAGNASASA [HC295],1.6,-0.694 (inactive),0.385 (inactive)
CAQTKQSGENAGNASASA [HC948],-0.725 (inactive),-1.67 (inactive),-1.53 (inactive)
CALQKRSSRHAGNASASA [FS-2631],5.41 (active),7.89 (active),8.89 (active)
CARQKRSDLYAGNASASA [FS-1966],4.32 (active),5.36 (active),5.43 (active)
CADQKRSLESAGNASASA [FS-2246],-0.764 (inactive),-1.16 (inactive),-0.0942 (inactive)
CARQKRILVNAGNASASA [FS-1768],-0.183 (inactive),-1.46 (inactive),0.612 (inactive)
CARQKRSVENAGNASASA [FS-3038],10.2 (active),9.71 (active),8.9 (active)
CAIGKRSVEYAGNASASA [FS-1984],1.53,2.52,3.58 (active)
CAAWKSKKTPAGNASASA [HC1474],-0.115 (inactive),0.0818 (inactive),-0.362 (inactive)

Sequence,furin cleavage Z-score (7.5 min),furin cleavage Z-score (15 min),furin cleavage Z-score (30 min)
CAGRDKNQVEAGNASASA [HC685],0.288 (inactive),-0.161 (inactive),-1.36 (inactive)
CAAQLHVWIPAGNASASA [HC588],-0.31 (inactive),-0.454 (inactive),-0.108 (inactive)
CAINGLPVSAAGNASASA [HC659],-0.744 (inactive),-0.464 (inactive),-0.336 (inactive)
CARQKRSSEAAGNASASA [FS-3037],9.89 (active),9.51 (active),6.34 (active)
CARQKRIHSAAGNASASA [FS-2361],-1.05 (inactive),-0.069 (inactive),-0.712 (inactive)
CARQKRSVSIAGNASASA [FS-2170],3.57 (active),5.04 (active),6.27 (active)
CAWSTVSSEAAGNASASA [HC1363],1.2,-0.449 (inactive),0.19 (inactive)
CADRLQVLDSAGNASASA [HC1398],1.26,0.665 (inactive),0.144 (inactive)
CAQFKQKALGAGNASASA [HC1024],0.453 (inactive),-0.904 (inactive),0.989 (inactive)
CAPVSARRGRAGNASASA [HC661],3.67 (active),2.35,2.39
CAPLNVRGGRAGNASASA [HC592],-0.486 (inactive),0.851 (inactive),0.124 (inactive)
CANCGYRRCRAGNASASA [HC1507],-0.406 (inactive),-0.477 (inactive),0.265 (inactive)
CAECVTSTWVAGNASASA [HC2180],0.903 (inactive),2.44,0.32 (inactive)
CAGPADGMVSAGNASASA [HC667],0.24 (inactive),0.132 (inactive),-1.59 (inactive)
CAGKSRLKKSAGNASASA [FS-429],3.94 (active),3.83 (active),4.7 (active)
CAGRARCYRSAGNASASA [FS-786],5.83 (active),5.27 (active),4.62 (active)
CAGVARVRKSAGNASASA [FS-169],7.76 (active),6.48 (active),7.18 (active)
CAGVARFYRSAGNASASA [FS-661],6.6 (active),7.47 (active),8.24 (active)
CAGPARPWKSAGNASASA [FS-127],0.451 (inactive),-1.62 (inactive),-1.1 (inactive)
CASVNRNKKSAGNASASA [FS-875],-0.482 (inactive),-0.223 (inactive),1.34
CARPSRLKKFAGNASASA [FS-290],-0.934 (inactive),-0.739 (inactive),-0.88 (inactive)
CAGVPCHRPSAGNASASA [HC2316],0.883 (inactive),-1.9 (inactive),1.03
